TIM10 inh: inhibits growth of TIM10 yeast strain. AID 463195. S. cerevisiae TIM10 strain growth, BacTiter-Glo luminescence, 24 h. 330,000 compounds, 1.4% hits. inhibition, % at 10 µM;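 active = inhibition of 40% or more at the single tested concentration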;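 note: wild-type TIM10 isogenic control strain grown at permissive 25 °C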
tim10-1 inh: tim10-1 yeast growth inhibition. S. cerevisiae tim10-1 ts strain growth, BacTiter-Glo, 24 h. inhibition, % at 20 µM. 330,000 compounds, 2.2% hits. AID 463190;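 active = inhibition of at least 40%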;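 note: mutant grown at 25 °C; 0% = DMSO wells with yeast and 100% = wells holding no yeast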
NALP1 inh: inhibitors of NALP1 inflammasome in yeast; inhibition, % at 10 µM; S. cerevisiae NALP1/ASC/caspase-1 growth, X-gal OD620, 72 h; AID 2071; 280,000 compounds, 0.61% hits; in the data active = inhibition mostly above about 24%, no sharp cut-off; inactive = mostly below about 32%
PfHsp90 set2: growth inhibition of yeast expressing Plasmodium Hsp90 | S. cerevisiae expressing PfHsp90, BacTiter-Glo ATP, 48 h; yeast lacking PDR1 and PDR3 efflux regulators | 310,000 compounds, 0.32% hits | AID 504621 | inhibition, % at 9.4 µM;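 active = every replicate shows inhibition above about 80%, whatever the replicate mean, limit read from the data; inconclusive = mean inhibition reaches the set limit but some replicate falls short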;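 note: 0% = DMSO neutral controls and 100% = 20 µM radicicol positive controls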
tim23-1 inh: growth inhibitors of tim23-1 mutant yeast. S. cerevisiae tim23-1 growth, BacTiter-Glo luminescence, 24 h. inhibition, % at 20 µM. 330,000 compounds, 1.3% hits. AID 463212;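 active = growth inhibition of the mutant yeast at or above 50%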;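 note: temperature-sensitive mutant grown at 25 °C; plate controls were DMSO-treated mutant yeast for no effect and medium wells lacking yeast for full effect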
SKKanGAS inh: blocks kanamycin growth of S. pyogenes SKKanGAS strain; 300,000 compounds, 1.3% hits; inhibition, % at 7.5 µM; BacTiter-Glo, 6 h;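 active = mean replicate score, as percent of positive control median, at least 50; inconclusive = mean below 50 but one replicate at or above 50; inactive = mean and every replicate below 50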;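 note: strain carries kanamycin resistance gene driven by streptokinase promoter and grows in 40 µg/ml kanamycin; loss of luminescence reflects streptokinase promoter inhibition or plain growth inhibition; 0% = median of DMSO wells and 100% = positive control at its reference dose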
tim23-1 confirm: confirmation of tim23-1 mutant yeast growth inhibitors. shares compounds with tim23-1 inh. S. cerevisiae tim23-1 growth, BacTiter-Glo luminescence, 24 h. inhibition, % at 20 µM. 4,400 compounds, 83% hits. AID 463218;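 active = inhibition above about 39% in either of two replicate wells at 20 µM, limit read from the data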;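 note: temperature-sensitive tim23-1 mutant grown at 25 °C; 0% = DMSO wells with yeast and 100% = medium wells without yeast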
The depositor's hits bear a star; ? = inconclusive; . = no result given. Sampled rows, rich in hits. Any-hit rate of the full collection: about 4.8%.

SMILES | TIM10 inh | tim10-1 inh | NALP1 inh | PfHsp90 set2 | tim23-1 inh | SKKanGAS inh | tim23-1 confirm
O=C(Nc1ccc([N+](=O)[O-])cc1)N1CCc2ccccc2C1 | -29 | 7 | 3 | 7 | 12 | 2 | .
Cc1sc(NC(=O)c2cccs2)c(C(N)=O)c1C | 22 | 21 | 8 | -14 | 51* | -14 | 67*
O=C(NC(=S)NCc1ccco1)c1ccc(Br)cc1 | 31 | 33 | 4 | . | 56* | -2 | 45*
CCCn1c(=O)c(C(=O)NNC(=O)Cc2ccccc2)c(O)c2ccccc21 | 4 | -28 | 13 | -6 | -18 | 36 | .
Cn1c(=O)c(C(=O)NCc2ccccc2)c(O)c2ccccc21 | -2 | -16 | 2 | 4 | 54* | -8 | 26
O=[N+]([O-])c1ccc(N=Nc2c(O)[nH]c3ccc(F)cc23)cc1 | 3 | 35 | 12 | -22 | 50* | 14 | 13
Cc1ccc2occ(/C=N/NC(=O)c3ccncc3)c(=O)c2c1 | 3 | 11 | 11 | 1 | 51* | 2 | 51*
Cc1cccc(NC(=S)NC(=O)/C=C/c2ccco2)n1 | 21 | 23 | 26 | . | 57* | -8 | 40*
Cc1cc(Sc2ccc([N+](=O)[O-])cn2)ccc1Br | -7 | -15 | . | -6 | -3 | -1 | .
COc1ccccc1NC(=O)c1cccc(NC(=O)c2ccco2)c1 | 17 | 26 | -5 | -78 | 57* | 3 | 45*
COc1cccc(Nc2nc(-c3ccccc3)nc3ccccc23)c1 | 38 | 27 | -5 | -80 | 50* | 8 | 45*
CCOc1cc(/C=N/NC(=O)CCc2n[nH]c(=O)[nH]c2=O)ccc1O | 7 | 26 | -10 | -26 | 12 | 8 | .
N#Cc1nc(-c2cccc3ccccc23)oc1NCC1CCCO1 (stereo unspecified) | 33 | 30 | 7 | . | 54* | 1 | 52*
CNC(=O)CSc1nnc(-c2ccco2)n1-c1ccccc1 | 1 | 0 | . | -6 | -7 | -3 | .
CS/C(Nc1cc(Cl)ccc1Cl)=C(/C#N)C(=O)c1ccco1 | 25 | 33 | 8 | -5 | 59* | 54* | 52*
COc1ccc(NS(=O)(=O)c2ccc(Br)cc2)cn1 | 3 | 18 | 4 | -75 | 26 | 0 | .
COc1ccccc1N1CCN(C(=O)c2cc3ccccc3[nH]2)CC1 | 24 | 26 | -2 | -17 | 52* | 4 | 48*
Cn1c(CN2CCN(c3ccc(Cl)cc3)CC2)nc2ccccc21 | 31 | 33 | 17 | . | 39 | -11 | .
O=C(Nc1nnc(S(=O)(=O)N2CCCC2)s1)c1cccc([N+](=O)[O-])c1 | 6 | 26 | -22 | -12 | 16 | 44 | .
Clc1ccc(-c2csc3ncnc(Cl)c23)cc1 | -13 | 9 | 20 | -16 | 60* | 2 | 42*
CC(=O)NC(c1ccc(Cl)cc1Cl)c1ccc2cccnc2c1O (stereo unspecified) | -37 | -1 | 13 | 106* | 58* | 73* | 57*
CCCN1C(=O)C(Cc2nc3ccccc3c(=O)n2-c2ccccc2)c2ccccc21 (stereo unspecified) | 13 | 15 | -24 | 7 | 51* | 3 | 49*
COc1ccc(Cl)cc1C(=O)Nc1ccc(NC(C)=O)cc1 | 5 | 8 | 30 | 28 | 16 | 3 | .
CCOC(=O)CSc1n[nH]c(-c2ccco2)n1 | 4 | 8 | -6 | 3 | 20 | 3 | .
COc1ccc(C(NCC(=O)NC(C)c2ccc(Cl)cc2)c2ccccc2)cc1 (stereo unspecified) | 14 | 22 | 23 | 13 | 35 | 15 | .
CCn1cc(Br)c(C(=O)Nc2ccc(F)c(Cl)c2)n1 | 27 | 28 | 10 | 8 | 53* | 0 | 44*
Cc1cc(C)cc(NC(=S)NC(=O)C2CC2)c1 | 30 | 36 | 11 | 4 | 54* | -2 | 34
O=C(Cc1ccccc1[N+](=O)[O-])NCc1ccncc1 | -18 | 8 | 0 | 1 | 13 | -8 | .
COc1ccc2cc3cc(C(=O)N4CCCCC4C)oc3nc2c1 (stereo unspecified) | 24 | 25 | -6 | 4 | 50* | -7 | 59*

Screening data: PubChem, several laboratories
